In PubChem BioAssay (NCATS):
Results filed as inconclusive are left out. Unless noted, the call rests on the fitted dose curve; in most records, active means well fitted curve in either direction with a large enough effect (not every such curve was filed as active); inconclusive means small, poorly fitted or top-dose-only effect, or another doubt; inactive means flat fitted curve, though single readings scatter.

Legend:
[1] = AP1 Signaling Pathway (AID 357); settings: ME-180 AP-1-bla reporter, EGF-induced, beta-lactamase ratio, 5 h; at 17.2 µM (top of the series) unless noted;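 further: ME-180 reporter cells stimulated with EGF at its EC50 level; on the % scale 0 is the no-effect control and ±100 the full control effect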
Procedure, shortened: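 Read-out was the 460nm/530nm emission ratio (excitation 405nm) after CCF4 loading for 2.5 hours at room temperature. Cells carried an AP-1-driven beta-lactamase reporter, were stimulated with EC50 EGF plus compound for 5 hours, and AC50 values came from titrations.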

[2] = NFAT Signaling Pathway (AID 444); settings: Jurkat NFAT-bla M1, carbachol, beta-lactamase ratio, 5 h; at 17.2 µM (top of the series) unless noted;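 further: carbachol stimulus at about its EC50 of 1 µM final; on the % scale 0 is the no-effect control and ±100 the full control effect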
Procedure, shortened: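 Read-out: CCF4 FRET ratio (460 nm/530 nm) after 1 h RT dye loading, used for %activity and AC50 from titration series. Cells: Jurkat NFAT-β-lactamase/M1 line, treated with compound plus 1 uM carbachol for 5 h, 37 °C.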

[3] = Stat Signaling Pathway (AID 446); settings: ME-180 (cervical carcinoma) SIE beta-lactamase reporter, IL-6 stimulated, 5 h; at 17.2 µM (top of the series) unless noted;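 further: ME-180 cervical cancer cells given 40 pM IL-6 alongside compound; SIE-controlled beta-lactamase reporter measured as 460/530 nm FRET emission ratio; on the % scale 0 is the no-effect control and ±100 the full control effect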
Procedure, shortened: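 Overnight-plated ME-180 cells bearing a STAT Inducible Element beta-lactamase reporter; 5 h co-exposure to compound and 40 pM IL-6; values normalized to 300 pM IL-6 and 125 nM JAK inhibitor controls.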

[4] = target: Glucocorticoid receptor (Homo sapiens) (UniProt P04150); experiment: GR-GFP Redistribution (AID 450;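 active means compounds whose dose series gives a full or clear partial fitted curve of increased nuclear translocation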; further: potency means the concentration at half of the fitted maximal effect)
Chain of Glucocorticoid receptor (Homo sapiens) (P04150 whole entry, looked up): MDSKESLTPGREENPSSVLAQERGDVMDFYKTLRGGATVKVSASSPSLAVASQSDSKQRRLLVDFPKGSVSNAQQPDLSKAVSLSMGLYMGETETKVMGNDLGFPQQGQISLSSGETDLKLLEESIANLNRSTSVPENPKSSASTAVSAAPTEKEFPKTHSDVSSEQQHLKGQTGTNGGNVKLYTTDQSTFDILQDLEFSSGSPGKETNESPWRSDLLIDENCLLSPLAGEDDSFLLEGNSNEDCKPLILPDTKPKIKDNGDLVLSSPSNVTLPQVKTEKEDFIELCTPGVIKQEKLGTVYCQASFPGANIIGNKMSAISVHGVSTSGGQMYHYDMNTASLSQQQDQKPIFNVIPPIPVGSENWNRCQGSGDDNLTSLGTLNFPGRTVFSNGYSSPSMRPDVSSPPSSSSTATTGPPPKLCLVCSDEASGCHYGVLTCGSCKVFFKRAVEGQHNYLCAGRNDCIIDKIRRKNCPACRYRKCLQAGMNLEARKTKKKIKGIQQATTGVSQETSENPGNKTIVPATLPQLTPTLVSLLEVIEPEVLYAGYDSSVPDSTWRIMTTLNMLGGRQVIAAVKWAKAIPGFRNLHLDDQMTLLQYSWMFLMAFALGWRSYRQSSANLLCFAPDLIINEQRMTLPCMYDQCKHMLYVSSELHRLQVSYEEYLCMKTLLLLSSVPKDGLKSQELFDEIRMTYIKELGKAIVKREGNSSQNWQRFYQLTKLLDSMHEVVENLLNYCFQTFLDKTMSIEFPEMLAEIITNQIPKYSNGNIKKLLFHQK

CC1(C)Cc2c(sc3nc4n(c(=N)c23)CCC4)CO1
inactive: activity change, negative = inhibition [1] -5.14% | activity change, negative = inhibition [2] -4.64% | activity, negative = inhibition [3] 4.33% | Potency [4] > 20.6 µM

CCC(=O)Nc1cccc(-c2nnc(SCC(=O)NCc3ccco3)n2C)c1
inactive: activity change, negative = inhibition [1] -2.45% | activity change, negative = inhibition [2] 6.34% | activity, negative = inhibition [3] -2.86% | Potency [4] > 20.6 µM

O=C(NCCN1CCOCC1)c1cc2n(n1)C(C(F)(F)F)CC(c1ccc(F)cc1)N2 (centres undefined)
inactive: activity change, negative = inhibition [1] 2.33% | activity change, negative = inhibition [2] 0.228% | activity, negative = inhibition [3] 8.95% | Potency [4] > 20.6 µM

c1cncc(-c2nnc3sc(C4CCCCC4)nn23)c1
inactive: activity change, negative = inhibition [1] -18.8% | activity change, negative = inhibition [2] -20% | activity, negative = inhibition [3] -1.41% | Potency [4] > 20.6 µM

O=C(O)c1cc2cccc(S(=O)(=O)N3CCOCC3)c2cc1O
inactive: activity change, negative = inhibition [1] 7.94% | activity change, negative = inhibition [2] 0.851% | activity, negative = inhibition [3] 6.34% | Potency [4] > 20.6 µM

Clc1ccc(-c2nn3c(-c4cccc(Cl)c4)nnc3s2)cc1
inactive: activity change, negative = inhibition [1] 10.2% | activity change, negative = inhibition [2] -4.86% | activity, negative = inhibition [3] 3.59% | Potency [4] > 20.6 µM

Cn1c(=O)oc2cc(C(=O)c3ccccc3)ccc21
inactive: activity change, negative = inhibition [1] -10.8% | activity change, negative = inhibition [2] -9.48% | activity, negative = inhibition [3] 0.21% | Potency [4] > 20.6 µM

Cc1[nH]nc2cn[nH]c12
inactive: activity change, negative = inhibition [1] -10.4% | activity change, negative = inhibition [2] 6.17% | activity, negative = inhibition [3] 4.46% | Potency [4] > 20.6 µM

Cc1ccc(NC(=O)Cn2nc(C)c3ccccc3c2=O)cc1
inactive: activity change, negative = inhibition [1] 14.3% | activity change, negative = inhibition [2] 10.1% | activity, negative = inhibition [3] 6.34% | Potency [4] > 20.6 µM

CCC(=NC(CC)CO)C1=C(O)CC(C)(C)CC1=O (centres undefined)
inactive: activity change, negative = inhibition [1] 16.1% | activity change, negative = inhibition [2] -5.13% | activity, negative = inhibition [3] 12.8% | Potency [4] > 20.6 µM

Cn1c(=O)n(CCC(=O)O)c2ccccc21
inactive: activity change, negative = inhibition [1] 11.6% | activity change, negative = inhibition [2] 2% | activity, negative = inhibition [3] 2.26% | Potency [4] > 20.6 µM

Nc1nnc(CSc2ccc(Cl)cc2)s1
inactive: activity change, negative = inhibition [1] 18.1% | activity change, negative = inhibition [2] -0.614% | activity, negative = inhibition [3] 2.04% | Potency [4] > 20.6 µM

CCc1nnc(NC(=O)c2c(O)c3c([nH]c2=O)CCCC3)s1
inactive: activity change, negative = inhibition [1] -9.97% | activity change, negative = inhibition [2] 15.9% | activity, negative = inhibition [3] 4.12% | Potency [4] > 20.6 µM

COC(=O)C(NC(C)=O)(Nc1ccccc1)C(=O)OC
inactive: activity change, negative = inhibition [1] 2.11% | activity change, negative = inhibition [2] -1.66% | activity, negative = inhibition [3] 13.2% | Potency [4] > 20.6 µM

COc1ccc(/C(O)=C2/C(=O)C(=O)N(CCCN(C)C)C2c2ccc(C)o2)cc1Cl (centres undefined)
inactive: activity change, negative = inhibition [1] 9.2% | activity change, negative = inhibition [2] -6.18% | activity, negative = inhibition [3] 3.77% | Potency [4] > 20.6 µM

Nc1nnc(CC2=CCCCC2)s1
inactive: activity change, negative = inhibition [1] 1.59% | activity change, negative = inhibition [2] -3.51% | activity, negative = inhibition [3] 3.57% | Potency [4] > 20.6 µM

CCOC(=O)c1ccc(NC(=O)COc2ccccc2OC)cc1
inactive: activity change, negative = inhibition [1] -16.3% | activity change, negative = inhibition [2] 0.388% | activity, negative = inhibition [3] 2.17% | Potency [4] > 20.6 µM

Cc1ccc2[nH]c3c(c2c1)CN(C(=O)CN1CCN(c2ccccn2)CC1)CC3
inactive: activity change, negative = inhibition [1] -13.5% | activity change, negative = inhibition [2] 22.4% | activity, negative = inhibition [3] -12.2% | Potency [4] > 20.6 µM

COc1ccc(-c2c3c([nH]c(=S)c2C#N)CCC3)cc1
inactive: activity change, negative = inhibition [1] 22.9% | activity change, negative = inhibition [2] -5.23% | activity, negative = inhibition [3] -7.04% | Potency [4] > 20.6 µM

CC1(C)CC(=O)C2=C(C1)OC(N)=C(C#N)C21C(=O)N(CN2CCOCC2)c2ccccc21 (centres undefined)
inactive: activity change, negative = inhibition [1] 15.6% | activity change, negative = inhibition [2] 1.95% | activity, negative = inhibition [3] 5.03% | Potency [4] > 20.6 µM

O=S(=O)(c1ccc2ccccc2c1)N(CC(O)CN1CCOCC1)c1ccccc1 (centres undefined)
inactive: activity change, negative = inhibition [1] -11.7% | activity change, negative = inhibition [2] 4.35% | activity, negative = inhibition [3] -7.59% | Potency [4] > 20.6 µM

COc1cccc(N2C(=O)C(O)=C(C(C)=O)C2c2ccc(OC)c(OC)c2)c1 (centres undefined)
inactive: activity change, negative = inhibition [1] -12.6% | activity change, negative = inhibition [2] 9.05% | activity, negative = inhibition [3] 0.326% | Potency [4] > 20.6 µM

O=C(Oc1ccccc1)c1c(Cl)cccc1P(=O)(O)O
inactive: activity change, negative = inhibition [1] 7.32% | activity change, negative = inhibition [2] 2.02% | activity, negative = inhibition [3] 5.05% | Potency [4] > 20.6 µM

c1nc(NC2CCCCC2)c2[nH]cnc2n1
inactive: activity change, negative = inhibition [1] -4.39% | activity change, negative = inhibition [2] 2.42% | activity, negative = inhibition [3] -29.4% | Potency [4] > 20.6 µM

CCOC(=O)C1CCN(c2ncnc3c2cnn3-c2ccc(OC)cc2)CC1
inactive: activity change, negative = inhibition [1] 4.62% | activity change, negative = inhibition [2] -5.45% | activity, negative = inhibition [3] 1.28% | Potency [4] > 20.6 µM

Cc1ccc(N2C(=O)CC3(CC4C=CC3C4)C2=O)cc1 (centres undefined)
inactive: activity change, negative = inhibition [1] 28.9% | activity change, negative = inhibition [2] 4.88% | activity, negative = inhibition [3] 14% | Potency [4] > 20.6 µM
